According to PubChem BioAssay (EPA / NIEHS):
Results filed as inconclusive are left out. Activity calls are given as the source filed them. Rule for the calls, unless noted: active = hit-call score of the fitted dose curve at least 0.9, where 1 is the maximum; inconclusive = response in the unintended direction; inactive = score below 0.9.

Columns and labels:
[1] = ATG_TCF_b_cat_CIS: Attagene CIS-FACTORIAL HepG2 Assay for human T-Cell-Factor with beta-catenin (TCF/b-cat) (AID 2282965; active = hit-call score of the fitted dose curve at least 0.9, where 1 is the maximum; inactive = score below 0.9); conditions: HepG2 TCF/beta-catenin cis-reporter transcription, actives raise or lower the signal
Procedure, shortened: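 Measured: reporter mRNA in HepG2 transiently transfected with cis-promoter reporter units, 24 h after chemical addition. Fitting was bidirectional, DMSO as negative control.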

[2] = ATG_TAL_CIS: Attagene CIS-FACTORIAL HepG2 Assay for human TAL Basal Promoter (AID 2282966; active = hit-call score of the fitted dose curve at least 0.9, where 1 is the maximum; inactive = score below 0.9;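 note: background control endpoint measuring basal TAL promoter reporter mRNA not a specific factor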); conditions: HepG2 Attagene cis-factorial TAL promoter reporter; actives raise or lower the signal
Procedure, shortened: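 Basal-promoter background-control endpoint from a multiplexed HepG2 reporter panel. Cells were exposed 24 h, then reporter mRNA was read by RT-PCR/CE fluorescence and fitted in both directions relative to DMSO.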

[3] = ATG_TGFb_CIS: Attagene CIS-FACTORIAL HepG2 Assay for human Transforming Growth Factor (TGF) (AID 2282967; active = hit-call score of the fitted dose curve at least 0.9, where 1 is the maximum; inactive = score below 0.9); conditions: HepG2 Attagene CIS TGFb reporter, mRNA transcription; actives raise or lower the signal
Procedure, shortened: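 Liver HepG2 line, cis-factorial reporter panel, 24 h dosing. Quantitation: RT-PCR products labeled with 6-FAM, cut with HpaI, resolved by capillary electrophoresis; DMSO-referenced bidirectional analysis.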

[4] = molecular target: Estrogen receptor (Homo sapiens) (UniProt P03372); assay: ATG_ERa_TRANS: Attagene TRANS-FACTORIAL HepG2 Assay for human Estrogen Receptor alpha (ERa) (AID 2282970); conditions: HepG2 Attagene TRANS ERa GAL4 reporter, mRNA
Sequence of Estrogen receptor (Homo sapiens) (P03372 whole entry, looked up, the tested form may be a part): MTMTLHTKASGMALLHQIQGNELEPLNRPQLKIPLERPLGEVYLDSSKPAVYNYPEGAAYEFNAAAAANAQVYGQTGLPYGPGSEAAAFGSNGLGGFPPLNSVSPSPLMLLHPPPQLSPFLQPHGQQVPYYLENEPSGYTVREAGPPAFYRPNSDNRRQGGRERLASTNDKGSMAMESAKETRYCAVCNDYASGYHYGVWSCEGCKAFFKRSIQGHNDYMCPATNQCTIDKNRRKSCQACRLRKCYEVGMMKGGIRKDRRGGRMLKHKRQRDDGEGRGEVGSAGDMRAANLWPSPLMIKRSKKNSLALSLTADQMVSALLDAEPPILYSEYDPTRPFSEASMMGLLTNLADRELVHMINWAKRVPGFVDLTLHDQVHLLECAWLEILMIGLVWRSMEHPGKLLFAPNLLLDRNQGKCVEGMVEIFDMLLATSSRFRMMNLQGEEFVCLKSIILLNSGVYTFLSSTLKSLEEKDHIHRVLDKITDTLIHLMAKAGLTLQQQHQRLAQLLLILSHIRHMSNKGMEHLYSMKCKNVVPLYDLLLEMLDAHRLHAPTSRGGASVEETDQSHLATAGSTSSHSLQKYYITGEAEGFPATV
Procedure, shortened: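 Gal4-fusion ERa transactivation, measured as reporter transcript level in transiently transfected HepG2 cells. Exposure 24 h; RT-PCR plus capillary electrophoresis with fluorescence detection.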

[5] = molecular target: X-box-binding protein 1 (Homo sapiens) (UniProt P17861); assay: ATG_Xbp1_CIS: Attagene CIS-FACTORIAL HepG2 Assay for human X-box Binding Protein 1 (XBP1) (AID 2282972; active = hit-call score of the fitted dose curve at least 0.9, where 1 is the maximum; inactive = score below 0.9); conditions: HepG2 XBP1 cis-element reporter, Attagene multiplex; actives raise or lower the signal
Sequence of X-box-binding protein 1 (Homo sapiens) (P17861 whole entry, looked up): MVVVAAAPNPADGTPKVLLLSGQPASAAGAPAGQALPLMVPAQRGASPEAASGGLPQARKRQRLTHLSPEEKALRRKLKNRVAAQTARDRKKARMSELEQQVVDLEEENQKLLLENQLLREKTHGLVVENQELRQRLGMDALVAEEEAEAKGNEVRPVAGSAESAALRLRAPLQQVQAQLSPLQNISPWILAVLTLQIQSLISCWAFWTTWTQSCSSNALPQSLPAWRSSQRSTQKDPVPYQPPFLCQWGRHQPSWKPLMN
Procedure, shortened: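 Multiplexed cis-reporter readout in transfected HepG2 liver cells. Exposure lasted 24 hours. Activity in either direction was fitted against DMSO as negative control and baseline.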

[6] = molecular target: Glucocorticoid receptor (Homo sapiens) (UniProt P04150); assay: ATG_GR_TRANS: Attagene TRANS-FACTORIAL HepG2 Assay for human Glucocorticoid Receptor (GR) (AID 2282978); conditions: HepG2 Attagene TRANS GR reporter, mRNA transcription;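 note: activators score as hits since higher reporter transcript over DMSO is fitted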
Sequence of Glucocorticoid receptor (Homo sapiens) (P04150 whole entry, looked up, the tested form may be a part): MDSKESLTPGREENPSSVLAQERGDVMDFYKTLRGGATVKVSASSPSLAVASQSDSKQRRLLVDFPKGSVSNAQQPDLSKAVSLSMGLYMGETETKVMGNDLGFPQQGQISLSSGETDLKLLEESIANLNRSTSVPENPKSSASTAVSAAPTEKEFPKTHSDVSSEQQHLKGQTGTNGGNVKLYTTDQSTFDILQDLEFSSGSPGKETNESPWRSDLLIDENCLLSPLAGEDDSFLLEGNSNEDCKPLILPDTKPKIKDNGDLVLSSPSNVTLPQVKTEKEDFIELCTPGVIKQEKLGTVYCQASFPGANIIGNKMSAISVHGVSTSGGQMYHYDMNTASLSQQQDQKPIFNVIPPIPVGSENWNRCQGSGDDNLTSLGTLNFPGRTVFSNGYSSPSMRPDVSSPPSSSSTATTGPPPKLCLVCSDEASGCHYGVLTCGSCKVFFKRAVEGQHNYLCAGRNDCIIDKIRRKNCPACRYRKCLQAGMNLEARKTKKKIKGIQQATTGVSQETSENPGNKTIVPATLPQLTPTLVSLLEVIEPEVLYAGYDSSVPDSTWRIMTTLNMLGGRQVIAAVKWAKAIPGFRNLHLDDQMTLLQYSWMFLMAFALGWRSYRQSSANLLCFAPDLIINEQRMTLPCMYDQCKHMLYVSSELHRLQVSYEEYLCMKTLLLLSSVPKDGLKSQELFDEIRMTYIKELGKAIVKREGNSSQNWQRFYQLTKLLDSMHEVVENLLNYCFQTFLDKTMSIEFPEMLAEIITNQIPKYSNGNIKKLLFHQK
Procedure, shortened: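 Reporter transcript levels, detected by fluorescence after RT-PCR and capillary electrophoresis, served as the endpoint. HepG2 cells bearing transfected GAL4-UAS reporters responsive to NR-GAL4 chimeras were incubated with compound 24 h; DMSO defined baseline.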

[7] = molecular target: Oxysterols receptor LXR-beta (Homo sapiens) (UniProt P55055); assay: ATG_LXRb_TRANS: Attagene TRANS-FACTORIAL HepG2 Assay for human Liver X Receptor beta (LXRb) (AID 2282981); conditions: HepG2 Attagene TRANS GAL4-LXRb reporter, mRNA
Sequence of Oxysterols receptor LXR-beta (Homo sapiens) (P55055 whole entry, looked up, the tested form may be a part): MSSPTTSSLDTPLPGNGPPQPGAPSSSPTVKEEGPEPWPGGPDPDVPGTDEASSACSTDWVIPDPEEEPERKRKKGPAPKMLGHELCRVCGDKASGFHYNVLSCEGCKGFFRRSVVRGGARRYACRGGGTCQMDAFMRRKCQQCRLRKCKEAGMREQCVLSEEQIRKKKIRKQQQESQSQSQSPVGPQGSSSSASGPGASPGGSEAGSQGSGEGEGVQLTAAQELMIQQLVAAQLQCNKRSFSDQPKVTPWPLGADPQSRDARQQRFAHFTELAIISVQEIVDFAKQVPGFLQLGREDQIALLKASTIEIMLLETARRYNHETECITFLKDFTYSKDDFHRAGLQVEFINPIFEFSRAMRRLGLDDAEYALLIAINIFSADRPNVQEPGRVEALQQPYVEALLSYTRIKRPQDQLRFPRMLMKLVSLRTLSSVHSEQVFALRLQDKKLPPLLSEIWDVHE
Procedure, shortened: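 After 24 h of chemical treatment, transfected HepG2 cells yield total RNA; reporter cDNA is PCR-amplified, FAM-labelled, HpaI-cut and run on capillary electrophoresis. Signal reflects chimeric LXRb-Gal4 activity on GAL4-UAS reporters.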

[8] = molecular target: Hepatocyte nuclear factor 4-alpha (Homo sapiens) (UniProt P41235); assay: ATG_HNF4a_TRANS: Attagene TRANS-FACTORIAL HepG2 Assay for human Hepatocyte Nuclear Factor 4 alpha (HNF4a) (AID 2282982); conditions: HepG2 HNF4a transactivation reporter, mRNA readout
Sequence of Hepatocyte nuclear factor 4-alpha (Homo sapiens) (P41235 whole entry, looked up): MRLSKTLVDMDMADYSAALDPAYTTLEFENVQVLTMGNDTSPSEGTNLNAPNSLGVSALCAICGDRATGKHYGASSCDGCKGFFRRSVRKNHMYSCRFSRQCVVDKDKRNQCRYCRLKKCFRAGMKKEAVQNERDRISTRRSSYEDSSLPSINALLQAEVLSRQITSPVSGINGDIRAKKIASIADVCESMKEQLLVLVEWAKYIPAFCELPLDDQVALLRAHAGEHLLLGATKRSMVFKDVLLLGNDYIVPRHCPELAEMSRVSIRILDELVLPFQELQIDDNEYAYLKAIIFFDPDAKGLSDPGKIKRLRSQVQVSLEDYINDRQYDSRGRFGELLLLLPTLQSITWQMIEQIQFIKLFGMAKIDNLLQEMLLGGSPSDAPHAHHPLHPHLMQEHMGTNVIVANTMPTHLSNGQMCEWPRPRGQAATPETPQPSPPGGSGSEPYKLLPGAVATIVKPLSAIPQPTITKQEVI
Procedure, shortened: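 Multiplexed reporter assay: transfected HepG2, 24 h exposure, total RNA → oligo(dT) RT → PCR → 6-FAM extension → HpaI digest → CE fluorescence. DMSO = negative control.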

[9] = ATG_M_32_TRANS: Attagene TRANS-FACTORIAL HepG2 Assay for M32 Transcription Factor (Internal Marker) (AID 2282984); conditions: HepG2 Attagene TRANS M32 internal marker reporter
Procedure, shortened: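 Cell-based TRANS-format assay in HepG2: exogenous chimeric GAL4 reporter units transiently expressed, compounds applied 24 h. Reporter mRNA detected by RT-PCR plus capillary electrophoresis; this readout is an internal background marker.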

[10] = molecular target: Nuclear receptor subfamily 4 group A member 2 (Homo sapiens) (UniProt P43354); assay: ATG_NURR1_TRANS: Attagene TRANS-FACTORIAL HepG2 Assay for human Nuclear Receptor Related Protein 1 (NURR1) (AID 2282985); conditions: HepG2 Attagene TRANS reporter, mRNA readout
Sequence of Nuclear receptor subfamily 4 group A member 2 (Homo sapiens) (P43354 whole entry, looked up, the tested form may be a part): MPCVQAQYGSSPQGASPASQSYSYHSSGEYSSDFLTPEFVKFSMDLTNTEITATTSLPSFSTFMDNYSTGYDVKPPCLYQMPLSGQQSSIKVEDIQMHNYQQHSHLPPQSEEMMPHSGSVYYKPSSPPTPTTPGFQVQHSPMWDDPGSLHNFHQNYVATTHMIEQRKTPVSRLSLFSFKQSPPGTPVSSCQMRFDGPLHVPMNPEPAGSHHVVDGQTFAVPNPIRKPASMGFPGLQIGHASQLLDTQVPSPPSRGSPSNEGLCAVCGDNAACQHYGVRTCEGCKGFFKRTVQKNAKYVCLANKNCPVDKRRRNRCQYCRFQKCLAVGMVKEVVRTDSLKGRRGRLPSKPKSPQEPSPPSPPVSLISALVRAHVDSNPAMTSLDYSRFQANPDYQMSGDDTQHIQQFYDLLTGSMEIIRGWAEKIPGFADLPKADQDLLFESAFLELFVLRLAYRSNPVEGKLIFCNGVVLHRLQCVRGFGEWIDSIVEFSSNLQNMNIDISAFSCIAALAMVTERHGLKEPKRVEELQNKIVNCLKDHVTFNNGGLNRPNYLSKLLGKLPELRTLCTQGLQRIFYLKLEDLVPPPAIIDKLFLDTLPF
Procedure, shortened: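 Measures transcriptional activation by an exogenous NR-Gal4 chimera in transfected HepG2 liver cells. After 24 h, reporter RNA is reverse-transcribed, amplified and resolved by capillary electrophoresis; DMSO defines baseline.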

[11] = molecular target: Transcriptional activator Myb (Homo sapiens) (UniProt P10242); assay: ATG_Myb_CIS: Attagene CIS-FACTORIAL HepG2 Assay for human Myeloblastosis (Myb) Proto-Oncogene Transcription Factor (AID 2282986; active = hit-call score of the fitted dose curve at least 0.9, where 1 is the maximum; inactive = score below 0.9); conditions: HepG2 Attagene CIS-FACTORIAL Myb reporter transcription; actives raise or lower the signal
Sequence of Transcriptional activator Myb (Homo sapiens) (P10242 whole entry, looked up): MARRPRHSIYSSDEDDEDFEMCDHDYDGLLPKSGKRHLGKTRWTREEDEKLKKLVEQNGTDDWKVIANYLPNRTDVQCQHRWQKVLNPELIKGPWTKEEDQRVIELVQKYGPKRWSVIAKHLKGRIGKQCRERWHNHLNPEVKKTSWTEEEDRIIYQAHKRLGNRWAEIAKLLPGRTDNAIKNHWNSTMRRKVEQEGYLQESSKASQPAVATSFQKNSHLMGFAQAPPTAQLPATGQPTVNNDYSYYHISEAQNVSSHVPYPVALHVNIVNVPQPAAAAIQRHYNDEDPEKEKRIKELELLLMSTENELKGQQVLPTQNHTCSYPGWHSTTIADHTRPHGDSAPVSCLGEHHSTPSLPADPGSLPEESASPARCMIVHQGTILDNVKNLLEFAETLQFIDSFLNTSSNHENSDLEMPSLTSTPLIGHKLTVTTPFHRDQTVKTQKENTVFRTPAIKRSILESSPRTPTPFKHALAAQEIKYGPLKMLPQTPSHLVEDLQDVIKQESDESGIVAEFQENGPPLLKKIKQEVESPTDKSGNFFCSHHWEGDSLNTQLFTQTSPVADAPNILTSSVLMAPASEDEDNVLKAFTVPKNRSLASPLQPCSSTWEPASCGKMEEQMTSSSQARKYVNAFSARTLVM
Procedure, shortened: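 Transiently transfected HepG2 cells, treated 24 h. Reporter mRNA quantified by RT-PCR/capillary electrophoresis; bidirectional fit relative to DMSO.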

[12] = ATG_M_19_TRANS: Attagene TRANS-FACTORIAL HepG2 Assay for M19 Transcription Factor (Internal Marker) (AID 2282974); conditions: HepG2 Attagene TRANS-FACTORIAL M19 internal marker reporter
Procedure, shortened: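 Reporter mRNA induction was measured in transfected HepG2 cells 24 h after dosing. Endpoint fitted upward relative to DMSO and serves as a background control within the multiplexed TRANS panel.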

[13] = ATG_GAL4_TRANS: Attagene TRANS-FACTORIAL HepG2 Assay for GAL4 (Internal Marker) (AID 2282976); conditions: HepG2 Attagene TRANS GAL4 internal marker reporter
Procedure, shortened: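 Background-control readout: GAL4-UAS reporter transcript in transiently transfected HepG2 cells after 24 h compound exposure. Measured by RT-PCR, 6-FAM primer extension, HpaI digest and capillary electrophoresis; gain-of-signal fit versus DMSO.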

[14] = molecular target: Oxysterols receptor LXR-alpha (Homo sapiens) (UniProt Q13133); assay: ATG_LXRa_TRANS: Attagene TRANS-FACTORIAL HepG2 Assay for human Liver X Receptor alpha (LXRa) (AID 2282980); conditions: HepG2 Attagene TRANS reporter, LXRa transactivation
Sequence of Oxysterols receptor LXR-alpha (Homo sapiens) (Q13133 whole entry, looked up, the tested form may be a part): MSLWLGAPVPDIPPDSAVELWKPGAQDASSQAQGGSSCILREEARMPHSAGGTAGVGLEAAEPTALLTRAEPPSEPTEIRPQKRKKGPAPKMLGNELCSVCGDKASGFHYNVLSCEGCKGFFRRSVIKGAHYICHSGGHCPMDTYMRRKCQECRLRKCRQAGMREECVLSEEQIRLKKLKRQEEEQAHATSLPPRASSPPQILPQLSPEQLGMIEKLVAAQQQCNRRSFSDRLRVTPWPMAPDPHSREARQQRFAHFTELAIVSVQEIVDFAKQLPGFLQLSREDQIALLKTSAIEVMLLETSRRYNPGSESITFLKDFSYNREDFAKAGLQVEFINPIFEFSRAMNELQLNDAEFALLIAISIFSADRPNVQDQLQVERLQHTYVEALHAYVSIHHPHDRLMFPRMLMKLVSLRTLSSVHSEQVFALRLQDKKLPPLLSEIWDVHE
Procedure, shortened: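 HepG2 cells transiently transfected with GAL4-UAS reporter units for chimeric NR-Gal4 proteins, exposed to chemicals for 24 h. Reporter mRNA quantified by RT-PCR and capillary electrophoresis; gain of signal fitted relative to DMSO.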

[15] = ATG_VDRE_CIS: Attagene CIS-FACTORIAL HepG2 Assay for human Vitamin D Receptor Element (VDRE) (AID 2282968; active = hit-call score of the fitted dose curve at least 0.9, where 1 is the maximum; inactive = score below 0.9); conditions: HepG2 VDRE cis-reporter transcription, actives raise or lower the signal
Procedure, shortened: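 Measures endogenous factor activity through cis-element-driven reporter transcripts in transiently transfected HepG2. Cells are treated 24 h; reporter mRNA is quantified by RT-PCR and capillary electrophoresis; fitting is bidirectional.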

[16] = ATG_M_06_TRANS: Attagene TRANS-FACTORIAL HepG2 Assay for M06 Transcription Factor (Internal Marker) (AID 2282983); conditions: HepG2 Attagene TRANS M06 internal marker reporter
Procedure, shortened: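 mRNA levels of a reporter transcript, quantified as FAM fluorescence on capillary electrophoresis, served as readout. HepG2 cells expressing exogenous GAL4-chimera reporter constructs were exposed for 24 h. Gain of signal over DMSO was evaluated.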

[17] = molecular target: Steroid hormone receptor ERR1 (Homo sapiens) (UniProt P11474); assay: ATG_ERRa_TRANS: Attagene TRANS-FACTORIAL HepG2 Assay for human Estrogen-Related Receptor alpha (ERRa) (AID 2282971); conditions: HepG2 Attagene TRANS reporter, ERRa transactivation
Sequence of Steroid hormone receptor ERR1 (Homo sapiens) (P11474 whole entry, looked up, the tested form may be a part): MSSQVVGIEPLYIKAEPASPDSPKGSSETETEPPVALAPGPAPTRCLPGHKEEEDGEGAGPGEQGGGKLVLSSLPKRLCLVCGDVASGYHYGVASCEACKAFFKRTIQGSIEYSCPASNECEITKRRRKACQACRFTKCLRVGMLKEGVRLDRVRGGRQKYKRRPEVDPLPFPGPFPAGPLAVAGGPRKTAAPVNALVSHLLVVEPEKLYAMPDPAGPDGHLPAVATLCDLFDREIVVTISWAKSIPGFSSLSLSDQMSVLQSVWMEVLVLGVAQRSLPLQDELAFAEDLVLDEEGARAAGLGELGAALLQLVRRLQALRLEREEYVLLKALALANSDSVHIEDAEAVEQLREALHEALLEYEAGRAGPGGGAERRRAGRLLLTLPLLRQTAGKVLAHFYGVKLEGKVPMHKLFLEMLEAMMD
Procedure, shortened: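 HepG2 cells transiently transfected with GAL4-UAS reporter units and chimeric NR-Gal4 constructs; after 24 hour compound incubation, reporter mRNA quantified by RT-PCR, fluorescent labelling and capillary electrophoresis, gain of signal versus DMSO.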

[18] = molecular target: Bile acid receptor (Homo sapiens) (UniProt Q96RI1); assay: ATG_FXR_TRANS: Attagene TRANS-FACTORIAL HepG2 Assay for Farnesoid X Receptor (FXR) (AID 2282979); conditions: HepG2 Attagene TRANS FXR-GAL4 reporter transcription;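 note: hits raise reporter mRNA above DMSO so AC50 marks FXR activation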
Procedure, shortened: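 HepG2 cells were transiently transfected with GAL4-UAS reporters driven by chimeric NR-Gal4 proteins and dosed for 24 h. Reporter mRNA was quantified by RT-PCR, fluorescent labelling, HpaI digestion and capillary electrophoresis, with gain of signal scored versus DMSO.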

[19] = molecular target: Nuclear receptor subfamily 1 group I member 3 (Homo sapiens) (UniProt Q14994); assay: ATG_CAR_TRANS: Attagene TRANS-FACTORIAL HepG2 Assay for human Constitutive Androstane Receptor (CAR) (AID 2282969); conditions: HepG2 Attagene TRANS-FACTORIAL CAR reporter;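 note: activators raise reporter mRNA above DMSO so AC50 marks induction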
Procedure, shortened: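 Signal is reporter mRNA induction relative to DMSO, measured 24 h after dosing by RT-PCR with fluorescent primer extension and capillary electrophoresis. Human HepG2 liver cells carried transiently transfected chimeric NR-Gal4/GAL4-UAS reporter constructs.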

Measured: AC50

[Cu+]
not listed: [12] | [13] | [14] | [15] | [16] | [17] | [18] | [19]
inactive: all other assays above

O=C(O)C1=NN(c2ccc(S(=O)(=O)O)cc2)C(=O)C1
not listed: [15] | [16] | [17] | [18] | [19]
inactive: all other assays above

C=CC(C)CCCC(C)(C)O (centres undefined)
inactive: [1] | [2] | [3] | [15] | [5] | [8] | [16] | [11]

CC(=O)CC(C)(C)C1CCCCC1
inactive: [1] | [2] | [3] | [4] | [17] | [5] | [13] | [8] | [9] | [11]

CC(=O)c1cccnc1
inactive: [1] | [2] | [3] | [15] | [5] | [7] | [9] | [11]

O=c1cc(-c2ccc(O)cc2)oc2cc(O)cc(O)c12
active: [5] 16.2 µM
inactive: [1] | [2] | [3] | [12] | [14] | [7] | [8] | [16] | [10] | [11]

CC(=O)OC(C)(C)C
not listed: [4] | [6] | [12] | [15] | [16] | [17] | [18] | [19]
inactive: all other assays above

CCC(=O)OC(C)(C)C1CC=C(C)CC1 (centres undefined)
not listed: [3] | [4] | [6] | [15] | [16] | [17] | [19]
inactive: all other assays above

[Na+]
inactive: [1] | [2] | [5] | [12] | [13] | [10] | [11]

CC1(C)[C@H](C=C(Cl)Cl)[C@H]1C(=O)OCc1cccc(Oc2ccccc2)c1
active: [15] 4.62 µM | [4] 8.45 µM
not listed: [3] | [7] | [9] | [12] | [14] | [17] | [18]
inactive: all other assays above
